The record followed here is PubChem BioAssay (NCATS).

A short description of test [1]: Cytotoxicity counterscreen for inhibitors of SARS-CoV-2 cell entry (AID 1645845). Note: nearly all actives have a fitted effect of over 50% in size. Note: potency is the fitted concentration of half-maximal effect. In short, it runs like this: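 48 h compound treatment (after 1 h preincubation), HEK293-ACE2 cells, 37 C/5% CO2; ATP luminescence endpoint; normalized to cell wells and media blanks.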
Test [2] in a line: Primary qHTS to identify inhibitors of SARS-CoV-2 cell entry (AID 1645846). Note: nearly all actives have a fitted effect of over 45% in size. Note: potency is the fitted concentration of half-maximal effect. In short, it runs like this: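 Luminescence readout (Bright-Glo luciferase) 48 h after pseudoparticle addition. HEK293-ACE2 cells, 1500/well; compound pre-incubation 1 h; Normalized to spike PP and bald PP.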
For orientation: Quantitative high-throughput screening tests each substance at several concentrations.

Another test has as its target Papain (Carica papaya) (UniProt P00784). Description: Primary qHTS assay for inhibitors of the protease papain (AID 1645873; active = well fitted inhibition curve with a large enough effect;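 note: papain turnover of Z-FR-AMC read as the AMC fluorescence gain over 10 min; % is set by controls: 0 for no effect and ±100 for the full control effect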).
[3] abbreviates: activity change, negative = inhibition: at 57.1 µM (top of the series) unless noted.

“And” between values parts separate entries of the source, which are not always exact repeats. Identical values can stand only once. Records with an inconclusive call do not appear. The source made the active and inactive calls. Unless noted, calls come from the whole dose curve.

Chain of Papain (Carica papaya) (P00784 whole entry, looked up): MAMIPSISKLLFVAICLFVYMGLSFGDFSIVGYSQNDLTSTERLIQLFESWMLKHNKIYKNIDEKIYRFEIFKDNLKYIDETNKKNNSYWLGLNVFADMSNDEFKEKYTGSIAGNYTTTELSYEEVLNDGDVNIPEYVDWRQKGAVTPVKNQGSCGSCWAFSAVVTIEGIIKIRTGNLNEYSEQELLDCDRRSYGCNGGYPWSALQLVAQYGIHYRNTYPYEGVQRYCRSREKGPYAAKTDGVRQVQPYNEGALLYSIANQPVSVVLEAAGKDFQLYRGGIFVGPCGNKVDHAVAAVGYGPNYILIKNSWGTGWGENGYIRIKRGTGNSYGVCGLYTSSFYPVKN

For `Cc1cnc(Nc2ccc(OCCN3CCCC3)cc2)nc1Nc1cccc(S(=O)(=O)NC(C)(C)C)c1`, the values for the Potency in test [1] and in test [2] (setting [3]) were 25.1 µM (active) and 22.4 µM (active), respectively. For the compound `CCc1c(C)[nH]c2c1C(=O)C(CN1CCOCC1)CC2` (stereo not drawn), the Potency entry in test [1] and in test [2] (setting [3]) was “inactive” in each case. In the case of `CC(=O)Oc1cccc(C)c1`, the Potency result in test [1] was “inactive”. The activity change, negative = inhibition in test [2] (setting [3]) came out at 0.724%.

As to `COc1ccccc1[C@H](c1cccc2ccccc12)[C@@](C)(C#N)C(=O)N1CCC(c2cccc(C(F)(F)F)c2)CC1`, the Potency entry in test [1] was “inactive”. In test [2] (setting [3]), the activity change, negative = inhibition was -3.93%.

Consider `O=C(O)[C@@H](c1ccc(OCc2ccc3ccccc3n2)cc1)C1CCCC1`, for which the Potency entry in test [1] was “inactive”. Also, in test [2] (setting [3]), the activity change, negative = inhibition was -23.5%.

As to `CC(C)C[C@H](NC(=O)[C@@H](O)[C@H](N)Cc1ccccc1)C(=O)O`, the Potency entry in test [1] was “inactive”. Moreover, the activity change, negative = inhibition in test [2] (setting [3]) was -29.5%. Consider `N#CCNC(=O)c1ccc(-c2ccnc(Nc3ccc(N4CCOCC4)cc3)n2)cc1`, for which the Potency in test [1] was 31.6 µM (active); in test [2] (setting [3]), 10 µM (active).

Take `O=C(O)c1ccc2cc(-c3ccc(O)c(C45CC6CC(CC(C6)C4)C5)c3)ccc2c1`: the Potency is 3.16 µM (active) in test [1] and 1.58 µM (active) in test [2] (setting [3]). As to `CCCCCCCC(=O)OCC(O)CO` (stereo not drawn), the Potency entry in test [1] was “inactive”. Also, the activity change, negative = inhibition in test [2] (setting [3]) is -24.7%. The like results for `COc1cc2c(cc1OC)CN(CCc1ccc(NC(=O)c3cccc4c(=O)c5cccc(OC)c5[nH]c34)cc1)CC2` were, in that order, “inactive” and -26.4%. On to `NC(=O)c1ccc(I)c([N+](=O)[O-])c1`, for which the Potency entry in test [1] is “inactive”. For the same compound, in test [2] (setting [3]), the activity change, negative = inhibition was -6.13%.

With `CC(C)(C)c1cc(C=C(C#N)C#N)cc(Br)c1O`, the Potency result in test [1] and in test [2] (setting [3]) was “inactive” in each case. Turning to `CC(C)c1ccc(Cn2ccc3c4c(N)nc(NC5CC5)nc4ccc32)cc1`, the Potency in test [1] was 2.51 µM (active). Further, the activity change, negative = inhibition in test [2] (setting [3]) was -96.8%. Consider `CC(C)(C)c1nnc(NS(=O)(=O)c2ccccc2)s1`, for which the Potency result in test [1] and in test [2] (setting [3]) was “inactive” in each case. On to `Cc1c(C)c2c(c(C)c1OC(=O)c1cccnc1)CC[C@@](C)(CCC[C@H](C)CCC[C@H](C)CCCC(C)C)O2`, for which the Potency result in test [1] and in test [2] (setting [3]) was “inactive” throughout. Consider `Cn1c(Nc2ccc(C(F)(F)F)cc2)nc2cc(Oc3ccnc(-c4ncc(C(F)(F)F)[nH]4)c3)ccc21`, for which, in test [1], the Potency entry is “inactive”. Further, in test [2] (setting [3]), the activity change, negative = inhibition was -24.1%.

As to `CCOC(=O)[C@@H](N)CCC(=O)N[C@@H](CSCc1ccccc1)C(=O)N[C@@H](C(=O)OCC)c1ccccc1`, the Potency entry in test [1] is “inactive”. In addition, the activity change, negative = inhibition in test [2] (setting [3]) turned out to be 0.458%. The like results for `CC(=O)NC(C)c1ccc(Oc2ccc(OC(C)C)cc2)cc1` (stereo not drawn) were, in that order, “inactive” and -26.1% [at 114 µM]. As to `CC1(C)Cc2c(-c3ccccc3)c(-c3ccc(Cl)cc3)c(CC(=O)O)n2C1`, in test [1], the Potency entry is “inactive”. In addition, in test [2] (setting [3]), the activity change, negative = inhibition was -28.3%. The like results for `CC(C)OC(=O)C1=CN(C(=O)c2ccc(F)c(F)c2)CC(C)(C)c2c1[nH]c1ccccc21` were, in that order, “inactive” and -3.59%. The like results for `Cc1cn(-c2cc(NC(=O)c3ccc(C)c(Nc4nccc(-c5cccnc5)n4)c3)cc(C(F)(F)F)c2)cn1` were, in that order, “inactive” and -29.3%. With `CNC(=O)c1ccc(N2C(=S)N(c3ccc(C#N)c(C(F)(F)F)c3)C(=O)C2(C)C)cc1F`, in test [1], the Potency entry is “inactive”. The Potency in test [2] (setting [3]) is 22.4 µM (active). `CN(C)c1ccc(C2Nc3ccc4ccccc4c3C3=C2C(=O)CC(C)(C)C3)cc1Br` (stereo not drawn): the Potency entry in test [1] is “inactive”. Moreover, in test [2] (setting [3]), the activity change, negative = inhibition is -8.04%. Consider `CCOc1cc(C(=O)Nc2ccc(Cl)c(-c3nc4ccccc4[nH]3)c2)cc(OCC)c1OCC`, for which the Potency result in test [1] is “inactive”. For the same compound, the Potency in test [2] (setting [3]) is 25.1 µM (active). Take `C[C@@H]1CN(c2c(F)c(N)c3c(=O)c(C(=O)O)cn(C4CC4)c3c2F)C[C@H](C)N1`: the Potency entry in test [1] was “inactive”. The activity change, negative = inhibition was -12.9% in test [2] (SARS-CoV-2 pseudovirus cell entry assay, luminescence, at 27.1 µM (top of the series)) and -5.48% in test [2] (SARS-CoV-2 pseudovirus cell entry assay, luminescence, at 57.1 µM (top of the series)). As to `CC1=C[C@@H]2[C@@H]([C@@H](O)C[C@@]3(C)[C@H]2C[C@@H](C)[C@]3(O)C(=O)CO)[C@@]2(C)Cc3cnn(-c4ccccc4)c3C=C12`, in test [2] (setting [3]), the Potency entry is “inactive”.

`C1Cc2[nH]nc(-c3nn[nH]n3)c2C1`: the activity change, negative = inhibition in test [2] (setting [3]) is 4.96%. As for `Nc1ccccc1NC(=O)c1ccc(CNc2nccc(-c3cccnc3)n2)cc1`, in test [2] (setting [3]), the Potency result was “inactive”. Turning to `CC(=O)N[C@@H](Cc1ccc(O)cc1)C(=O)O`, the Potency result in test [2] (setting [3]) was “inactive”. `CC[C@H](Nc1ncnc2nc[nH]c12)c1nc2cccc(F)c2c(=O)n1-c1ccccc1`: in test [1], the Potency entry is “inactive”. The activity change, negative = inhibition in test [2] (setting [3]) was -11%. With `O=c1cc(N2CCOCC2)oc2c(-c3cccc4c3sc3ccccc34)cccc12`, in test [2] (setting [3]), the Potency is 7.94 µM (active). Consider `Cc1ccc(C(=O)Nc2ccc(CN3CCN(C)CC3)c(C(F)(F)F)c2)cc1C#Cc1cnc2cccnn12`, for which the Potency was 31.6 µM (active) in test [1] and 8.91 µM (active) in test [2] (setting [3]). On to `CC(C)NC(C)Cc1ccc(I)cc1` (stereo not drawn), for which the Potency result (in test [1]; with Papain (Carica papaya)) was “inactive” in each case. For `CCCCCCCc1ccc(CCc2cccc(O)c2C(=O)O)cc1`, the activity change, negative = inhibition in test [2] (setting [3]) was -27.4%. With `O=C(O)c1ccc(O)c2ncc(N3CCOCC3)cc12`, the Potency in test [2] (setting [3]) was 28.2 µM (active). On to `COc1ccc(-c2c(-c3ccc(O)cc3O)n[nH]c2C)cc1`, for which the activity change, negative = inhibition in test [2] (setting [3]) was -56.7%. For the compound `C[N+](C)(C)CC(=O)O`, the Potency result (in test [1]; with Papain (Carica papaya)) was “inactive” in each case. For the same compound, the activity change, negative = inhibition in test [2] (setting [3]) was -0.459% and -19.8%.
